In paper PMC5540273 (PLoS ONE, 2017):
Several values for one entry are separate records, joined by “and”; a condition that tells them apart may be missing. Identical values can stand only once. Like-named read-outs stand apart in the source and are kept apart here.

How the values were obtained:
PFTK1 = system: T1, PFTK1; details: concentration: 1 μM, replicates: in singlicate, n = 1
T1 construct: gene CDK14

PHKG1 = details: concentration: 1 μM, replicates: in singlicate, n = 1
PHKG2 = details: concentration: 1 μM, replicates: in singlicate, n = 1
PIK3C2B = details: concentration: 1 μM, replicates: in singlicate; n = 1
PIK3C2G = details: concentration: 1 μM, replicates: in singlicate, n = 1
PIK3CA = details: concentration: 1 μM, replicates: in singlicate, n = 1
PIK3CB = details: concentration: 1 μM, replicates: in singlicate, n = 1
PIK3CD = details: concentration: 1 μM, replicates: in singlicate; n = 1
PIK3CG = details: concentration: 1 μM, replicates: in singlicate, n = 1
PIK4CB = system: T2, PIK4CB; details: concentration: 1 μM, replicates: in singlicate, n = 1
T2 construct: gene PI4KB
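Note: KINOMEscan kinase panel screen.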

Row | SMILES | %Inh (PFTK1) | %Inh (PHKG1) | %Inh (PHKG2) | %Inh (PIK3C2B) | %Inh (PIK3C2G) | %Inh (PIK3CA) | %Inh (PIK3CB) | %Inh (PIK3CD) | %Inh (PIK3CG) | %Inh (PIK4CB) | %Inh (PFTK1; 1 µM) | %Inh (PHKG1; 1 µM) | %Inh (PHKG2; 1 µM) | %Inh (PIK3C2G; 1 µM) | %Inh (PIK3CA; 1 µM) | %Inh (PIK3CB; 1 µM) | %Inh (PIK3CG; 1 µM) | %Inh (PIK4CB; 1 µM)
1 | COc1cc(Nc2nccc(N3CCC(NC(=O)c4cccc(NC(C)=O)c4)C3)n2)cc(OC)c1OC (stereo not drawn) [GSK1379754] | 18% | 7% | 3% | 100% | 0% | 99.9% | 0% | 0% | 99.9% | 0% |  |  |  |  |  |  |  | 
2 | O=C1NC(=O)C(N2CCc3ccccc32)=C1c1cccc(Cl)c1 [SB-408010] | 5% | 0% | 0% | 0% | 0% | 0% | 33% | 9% | 0% | 5% |  |  |  |  |  |  |  | 
3 | Cc1c2ccc(N(C)c3ccnc(Nc4cccc(S(N)(=O)=O)c4)n3)cc2nn1Cc1ccccc1.Cl.Cl [GW787226] | 27% | 0% | 0% | 5% | 0% | 0% | 0% | 0% | 0% | 0% |  |  |  |  |  |  |  | 
4 | O=c1cc(N2CCOCC2)nc2n(Cc3cccc(Cl)c3Cl)c(C3CC3)nn12 [GSK2358994] | 0% | 8% | 0% | 70% | 64% | 8% | 100% | 82% | 45% | 0% |  |  |  |  |  |  |  | 
5 | COc1cc2ncn(-c3cc(OCc4sccc4Cl)c(C(N)=O)s3)c2cc1OC [GSK448459] | 12% | 0% | 0% | 15% | 0% | 0% | 0% | 30% | 35% | 0% |  |  |  |  |  |  |  | 
6 | O=c1cc(N2CCOCC2)nc2n(Cc3cccc(C(F)(F)F)c3)ccn12 [GSK2297543] | 12% | 0% | 4% | 0% | 0% | 0% | 96.5% | 28% | 8% | 0% |  |  |  |  |  |  |  | 
7 | Cc1nnc(-c2ccc3occ(-c4ccc(C(C)O)cc4)c3c2)o1 (stereo not drawn) | 1% | 9% | 16% | 18% | 23% | 9% | 18% | 0% | 25% | 0% |  |  |  |  |  |  |  | 
8 | NS(=O)(=O)c1cccc(-c2ccc3ncc(N4CCOCC4)nc3c2)c1 [GSK1535721] | 24% | 0% | 41% | 0% | 14% | 13% | 12% | 34% | 29% | 81% |  |  |  |  |  |  |  | 
9 | [2H]C([2H])(c1cccc(C(F)(F)F)c1C)n1ccn2c(=O)nc(N3CCOCC3)cc12 [GSK2336394] | 12% | 0% | 0% | 0% | 0% | 0% | 97.5% | 38% | 0% | 0% |  |  |  |  |  |  |  | 
10 | COc1ccc(Nc2nccc(N3CCC(NC(=O)Nc4cc(C)ccc4C)C3)n2)cc1 (stereo not drawn) [GSK1379741] | 2% | 0% | 0% | 0% | 0% | 0% | 0% | 0% | 0% | 23% |  |  |  |  |  |  |  | 
11 | CC(C)(C)n1cnc2c(N)ncnc21 [SKF-97359] | 0% | 14% | 24% | 0% | 0% | 0% | 0% | 0% | 0% | 25% |  |  |  |  |  |  |  | 
12 | Cc1ccc(NC(=O)c2ccnc(N3CCN(C)CC3)c2)cc1-c1ccc(C(=O)NCC2CC2)cc1 [GW775604] | 0% | 0% | 0% | 0% | 0% | 0% | 0% | 0% | 0% | 0% |  |  |  |  |  |  |  | 
13 | Cc1ccc(C(=O)NCC(N)=O)cc1-n1c(C)cc(OCc2ccc(F)cc2F)c(Br)c1=O | 26% | 9% | 1% | 0% | 51% | 0% | 0% | 30% | 0% | 0% |  |  |  |  |  |  |  | 
14 | CN1c2ccc(CNc3ccc(F)cc3)cc2-c2c(cnn2C)S1(=O)=O | 0% | 0% | 0% | 19% | 41% | 0% | 0% | 0% | 0% | 0% |  |  |  |  |  |  |  | 
15 | NCCNS(=O)(=O)c1ccc(-c2ccnc3[nH]ccc23)cc1 [GSK977617] |  |  |  | 0% |  |  |  | 0% |  |  | 16% and 27% | 45% and 25% | 75% and 60% | 32% and 12% | 0% and 3% | 43% and 15% | 80% and 68% | 64% and 26%
16 | COc1ccc(COc2cc(-n3cnc4ccccc43)sc2C(N)=O)cc1 [GSK1024304] | 0% | 0% | 0% | 0% | 0% | 0% | 100% | 0% | 0% | 0% |  |  |  |  |  |  |  | 
17 | O=C1Cc2cc(Nc3nc(NCc4cccc(S(=O)(=O)C(F)(F)F)c4)ncc3C(F)(F)F)ccc2N1 | 0% | 3% | 0% | 0% | 0% | 0% | 0% | 13% | 8% | 4% |  |  |  |  |  |  |  | 

Row | SMILES | %Inh (PFTK1) | %Inh (PHKG1) | %Inh (PHKG2) | %Inh (PIK3C2B) | %Inh (PIK3C2G) | %Inh (PIK3CA) | %Inh (PIK3CB) | %Inh (PIK3CD) | %Inh (PIK3CG) | %Inh (PIK4CB) | %Inh (PFTK1; 1 µM) | %Inh (PHKG1; 1 µM) | %Inh (PHKG2; 1 µM) | %Inh (PIK3C2G; 1 µM) | %Inh (PIK3CA; 1 µM) | %Inh (PIK3CB; 1 µM) | %Inh (PIK3CG; 1 µM) | %Inh (PIK4CB; 1 µM)
18 | COc1cc2c(cc1OC[C@@H](O)CO)ncc1c3ccc(C#N)cc3[nH]c21 | 0% | 95.5% | 99.2% | 0% | 0% | 18% | 0% | 2% | 9% | 0% |  |  |  |  |  |  |  | 
19 | O=C(NCCCN1CCOCC1)c1cccc(Nc2nccc(Nc3ccc(Oc4ccccc4)cc3)n2)c1 [GW663929] | 43% | 0% | 14% | 6% | 0% | 12% | 18% | 7% | 11% | 21% |  |  |  |  |  |  |  | 
20 | Cl.Cl.Cl.Fc1ccc(-c2ncn(C3CCNCC3)c2-c2ccnc(Nc3ccccc3)n2)cc1 [SB-238039] |  |  | 0% | 0% | 0% |  |  | 0% |  |  | 16% and 0% | 4% and 0% |  |  | 6% and 0% | 0% and 13% | 0% and 26% | 7% and 34%
21 | O=C(NCCNc1ccnc(Nc2ccc(F)cc2)n1)Nc1ccccc1F [GSK1379880] | 13% | 0% | 0% | 0% | 62% | 0% | 0% | 21% | 0% | 13% |  |  |  |  |  |  |  | 
22 | N#Cc1c(N2CCOCC2)sc(-c2ccn[nH]2)c1-c1ccc(Cl)cc1 | 19% | 9% | 0% | 31% | 37% | 90% | 97% | 46% | 20% | 16% |  |  |  |  |  |  |  | 
23 | CN1c2ccc(NCc3ccc(F)cc3)cc2-c2c(cnn2C)S1(=O)=O | 0% | 0% | 0% | 0% | 0% | 0% | 0% | 0% | 0% | 0% |  |  |  |  |  |  |  | 
24 | Cc1cccc(-c2nc(Nc3ccc4ncsc4c3)c3ccccc3n2)n1 [GW867588] | 0% | 0% | 0% | 0% | 10% | 0% | 0% | 30% | 0% | 28% |  |  |  |  |  |  |  | 
25 | Nc1nccc(-c2c(-c3ccc(F)cc3)ncn2C2CCN(CC(F)(F)F)CC2)n1 [SB-236560] | 0% | 0% | 0% | 5% | 53% | 0% | 18% | 0% | 66% | 46% |  |  |  |  |  |  |  | 
26 | Cc1cn2c(=O)cc(N3CCOCC3)nc2n1Cc1cccc(Cl)c1Cl [GSK2334006] | 0% | 14% | 14% | 36% | 1% | 3% | 88% | 100% | 22% | 0% |  |  |  |  |  |  |  | 
27 | CN(C(=O)c1ccc(-c2cc(-c3c[nH]nc3-c3ccccn3)ccn2)cc1)C1CCOCC1 [GW810083] | 0% | 1% | 12% | 0% | 10% | 0% | 0% | 1% | 32% | 40% |  |  |  |  |  |  |  | 
28 | O=C(c1ccc(-c2cc(-c3c[nH]nc3-c3ccccn3)ccn2)cc1)N1CCOCC1 [GW812171] | 20% | 1% | 0% | 0% | 0% | 29% | 0% | 0% | 0% | 8% |  |  |  |  |  |  |  | 
29 | CCn1cnc2c(N)ncnc21 [GW345098] | 2% | 4% | 13% | 27% | 31% | 29% | 0% | 0% | 21% | 1% |  |  |  |  |  |  |  | 
30 | CCc1ccnc(/C=C/c2n[nH]c3cc(Sc4ccccc4C(=O)NC)ccc23)c1 | 8% | 17% | 6% | 0% | 0% | 0% | 0% | 10% | 0% | 0% |  |  |  |  |  |  |  | 
31 | COc1ccc(Nc2nccc(N3CCC(NC(=O)Nc4cccc(C(C)=O)c4)C3)n2)cc1 (stereo not drawn) [GSK1379731] | 3% | 0% | 0% | 0% | 0% | 0% | 0% | 0% | 0% | 0% |  |  |  |  |  |  |  | 
32 | NCC(NC(=O)c1cc(-c2cn[nH]c2)c(-c2ccnc3[nH]ccc23)s1)c1ccccc1.O=C(O)C(F)(F)F.O=C(O)C(F)(F)F (stereo not drawn) [GSK1325775] | 21% | 18% | 26% | 0% | 0% | 0% | 0% | 24% | 3% | 26% |  |  |  |  |  |  |  | 
33 | O=c1cc(N2CCOCC2)nc2n(Cc3cccc4ccccc34)ccn12 [GSK2333389] | 0% | 2% | 0% | 0% | 0% | 0% | 99.7% | 89% | 3% | 6% |  |  |  |  |  |  |  | 
